# Reference: PubChem BioAssay
# Values joined by “and” are separate entries in the source; they are usually repeats but may differ in a detail not shown here. Identical values can stand only once. Results filed as inconclusive are left out. Active and inactive are the calls of the source. Unless noted, cut-off not given; nearly all actives show AC50 up to about 26 µM.
# Assays:
# [1] = viability loss in pontine glioma line – cell-based, SU-DIPG-XVII, MIPE5.0, CellTiter-Glo, qHTS, dose response (AID 1347060); conditions: CellTiter-Glo ATP luminescence;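 on AC50: cells exposed to compound for 48 hours before viability readout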
# [2] = viability loss in pontine glioma line – cell-based, SU-DIPG-IV, MIPE4.0, CellTiter-Glo, qHTS, dose response (AID 1347063; cut-off not given, nearly all actives have AC50 up to about 30 µM;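 further: compound exposure lasted 48 hours before the viability readout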); conditions: CellTiter-Glo ATP luminescence
# [3] = viability loss in pontine glioma line – cell-based, SU-DIPG-XIII, MIPE5.0, CellTiter-Glo, qHTS, dose response (AID 1347064; cut-off not given, nearly all actives have AC50 up to about 23 µM;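 on AC50: cells exposed to compound for 48 hours before the viability read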); conditions: CellTiter-Glo ATP luminescence
# [4] = viability loss in pontine glioma line – cell-based, SU-DIPG-XXV, MIPE5.0, CellTiter-Glo, qHTS, dose response (AID 1347065); conditions: CellTiter-Glo ATP luminescence;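 further: cells exposed to compound for 48 hours before ATP readout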
# [5] = growth inhibition of DIPG cells – cell-based, MIPE5.0 library, qHTS (AID 1347068; cut-off not given, nearly all actives have IC50 up to about 30 µM;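 on IC50: cells exposed to compound for 48 hours before viability readout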); conditions: SU-DIPG-XXV viability
# [6] = JHH-DIPG-1 glioma cell viability, MIPE5.0 library, CellTiter-Glo luminescence, qHTS (AID 1347067); conditions: JHH-DIPG-1 glioma viability, CellTiter-Glo ATP luminescence;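 further: cells exposed to compound for 48 hours before readout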
# [7] = compounds altering HSF1 focus formation in cells – imaging, Selleck Cancer Library (AID 1347162; in the data active means plate-normalised HSF1 focus index below about 0.46); conditions: human cells, HSF1 nuclear foci imaging, at 10 µM; SSMD: measured here: HSF1 foci SSMD mean; cell count: measured here: cell number; plate-normalised HSF1 focus index: stronger effect = lower value
# [8] = growth inhibition of DIPG cells – cell-based, MIPE4.0 library, CellTiter-Glo luminescence, qHTS (AID 1347066; cut-off not given, nearly all actives have AC50 up to about 30 µM;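 further: cells exposed to compound for 48 hours before readout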); conditions: SU-DIPG-VI viability, CellTiter-Glo ATP luminescence
# [9] = viability loss with induced miR-34 in A549 – imaging, A549 dox-inducible miR-34, nuclei and caspase counts, primary screen (AID 1347080;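 active means compounds whose cell count with miR-34 switched on is under 0.7 times the count with it off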); conditions: A549 miR-34 inducible, Hoechst nuclei count, 48 h
# [10] = MELAS cybrid and Rieske KO viability enhancers – cell-based, MELAS cybrids, Rieske KO mouse fibroblasts, CellTiter-Glo, primary screen (AID 1508586;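 active means mean z-score across replicates of 1.96 or higher in either the MELAS or the Rieske mutant cell line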;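 further: z relative to plate mean and SD of compound and empty wells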); conditions: low glucose
# [11] = drug combination growth inhibition, ovarian cancer – cell-based, oncology-focused library, rucaparib conditional, profiling panel (AID 1508598;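 active means normalized viability below 100% at a tested concentration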); conditions: patient-derived ovarian cancer cells, CellTiter-Glo viability, 144 h, stronger effect = lower value
# [12] = stronger effect = lower value, cell number ratio, induced over uninduced
# [13] = measured here: relative caspase fold change +Dox/-Dox
# [14] = measured here: total cells with miR-34 induction, stronger effect = lower value
# [15] = measured here: total cells without miR-34 induction
# [16] = MELAS cybrid survival, CellTiter-Glo 48 h, stronger effect = higher value
# [17] = Rieske KO mouse fibroblast survival, CellTiter-Glo 72 h
smiles,measurement,setting,value
CNc1nccc(-c2cccnc2Oc2cc(C(=O)Nc3cccc(C(F)(F)F)c3)ccc2C)n1,AC50,[1],3.72 µM (active)
same,AC50,[2],13.2 µM (active)
same,AC50,[3],5.9 µM (active)
same,AC50,[4],5.9 µM (active)
same,IC50,[5],13.2 µM (active)
CCNC(=O)Nc1ccc(-c2nc3c(c(N4CCOC[C@@H]4C)n2)CCN(C2COC2)C3)cc1,AC50,[1],2.95 µM (active)
same,AC50,[2],0.332 µM (active)
same,AC50,[4],1.32 µM (active)
O=C(Nc1ccc(OC(F)(F)Cl)cc1)c1cnc(N2CC[C@@H](O)C2)c(-c2ccn[nH]2)c1,AC50,[1],23.5 µM (active)
same,outcome,[3],inactive
CC(C)=CCC/C(C)=C/CC/C(C)=C/CSc1ccccc1C(=O)O,outcome,[1],inactive
same,AC50,[2],0.526 µM (active)
same,outcome,[6],inactive
same,outcome,[5],inactive
same,SSMD,[7],2.56
same,cell count,[7],6790
same,plate-normalised HSF1 focus index,[7],1.15 (inactive)
CN1c2ccccc2C(=O)N2CCc3c([nH]c4ccccc34)C21 (stereo not drawn),AC50,[1],2.95 µM (active)
same,outcome,[2],inactive
same,AC50,[4],2.35 µM (active)
same,outcome,[8],inactive
same,AC50,[6],5.25 µM (active)
CC(=O)Oc1cc2c(s1)CCN(C(C(=O)C1CC1)c1ccccc1F)C2 (stereo not drawn),outcome,[1],inactive
same,AC50,[2],16.6 µM (active)
same,outcome,[4],inactive
same,outcome,[6],inactive
same,outcome,[5],inactive
same,fold change,[9]; [12],0.891 (inactive) and 0.933 (inactive)
same,fold change,[9]; [13],0.621 and 0.805
same,cell count,[9]; [14],7600 and 7230
same,cell count,[9]; [15],8520 and 7750
same,z-score,[10]; [16],-1.04 (inactive) and -0.446 (inactive)
same,z-score,[10]; [17],-0.245 and 0.545
COc1ccc(-c2cc3nccn3c(Nc3ncccc3C(N)=O)n2)cc1OC,AC50,[1],11.8 µM (active)
same,AC50,[2],3.32 µM (active)
same,AC50,[3],4.68 µM (active)
same,AC50,[4],5.25 µM (active)
same,SSMD,[7],-0.302
same,cell count,[7],6940
same,plate-normalised HSF1 focus index,[7],0.994 (inactive)
Nc1cccc(-c2cc3c(Oc4cccc(O)c4)ncnc3[nH]2)c1,AC50,[1],1.66 µM (active)
same,AC50,[2],11.8 µM (active)
same,AC50,[3],4.68 µM (active)
same,AC50,[4],5.25 µM (active)
same,IC50,[5],8.33 µM (active)
same,fold change,[9]; [12],1.45 (inactive)
same,fold change,[9]; [13],0.507
same,cell count,[9]; [14],1790
same,cell count,[9]; [15],1240
same,z-score,[10]; [16],0.0499 (inactive)
same,z-score,[10]; [17],-2.88
COc1cc(OC)cc(N(CCNC(C)C)c2ccc3ncc(-c4cnn(C)c4)nc3c2)c1,AC50,[1],0.0661 µM (active)
same,AC50,[3],0.0661 µM (active)
same,AC50,[4],0.0833 µM (active)
Cc1nc([C@](C)(O)CO)sc1-c1cnc(N)c(O[C@H](C)c2cc(F)ccc2-n2nccn2)c1,AC50,[1],8.33 µM (active)
same,AC50,[3],1.48 µM (active)
same,AC50,[4],2.63 µM (active)
O=C1NC(=O)[C@@H](c2cn3c4c(cccc24)CCC3)[C@@H]1c1c[nH]c2ccccc12,AC50,[1],1.05 µM (active)
same,AC50,[2],13.2 µM (active)
same,AC50,[4],1.48 µM (active)
same,AC50,[8],23.5 µM (active)
CC[C@H](CC#N)OC(=O)N[C@@H](C)c1cccc(NC(=O)Nc2ccc(-c3cnco3)c(OC)c2)c1,AC50,[1],0.525 µM (active)
same,AC50,[2],1.32 µM (active)
same,AC50,[4],0.468 µM (active)
same,AC50,[6],2.63 µM (active)
same,IC50,[5],14.8 µM (active)
OCCn1cc(-c2ccc3c(c2)CC/C3=N\O)c(-c2ccncc2)n1,AC50,[1],14.8 µM (active)
same,outcome,[2],inactive
same,outcome,[5],inactive
same,SSMD,[7],1.73
same,cell count,[7],6750
same,plate-normalised HSF1 focus index,[7],1.09 (inactive)
c1ccc(-c2cc(CCC3CCNCC3)c3ccccc3n2)cc1,AC50,[1],23.5 µM (active)
same,AC50,[3],23.5 µM (active)
same,AC50,[4],23.5 µM (active)
CC[C@@H]([C@H](C)O)n1ncn(-c2ccc(N3CCN(c4ccc(OCC5CO[C@@](Cn6cncn6)(c6ccc(F)cc6F)C5)cc4)CC3)cc2)c1=O (stereo partly drawn),AC50,[1],18.6 µM (active)
same,AC50,[2],14.8 µM (active)
same,outcome,[8],inactive
CCC(=C/[C@H](C)C/C=C/C(C)=C/[C@@H](C)C(=O)[C@@H](C)[C@H](O)[C@@H](C)C/C(C)=C/C(=O)O)/C=C/[C@@H]1OC(=O)C=C[C@@H]1C,AC50,[1],0.00296 µM (active)
same,AC50,[2],0.0139 µM (active)
same,AC50,[4],0.00209 µM (active)
same,AC50,[6],18.6 µM (active)
same,IC50,[5],0.833 µM (active)
CCCCNc1ncc(-c2ccc(CN3CCOCC3)cn2)c(NC2CCC(O)CC2)n1 (stereo not drawn),AC50,[1],2.57 µM (active)
same,outcome,[3],inactive
same,AC50,[4],1.82 µM (active)
CO[C@@H]1[C@@H](O)[C@H](O)[C@@H](n2c3c(Cl)cccc3c3c4c(c5c6cccc(Cl)c6[nH]c5c32)C(=O)NC4=O)O[C@H]1CO,AC50,[1],0.105 µM (active)
same,AC50,[2],0.209 µM (active)
same,AC50,[6],2.63 µM (active)
same,outcome,[5],inactive
CNc1nc(Nc2ccc(C(=O)N3CCOCC3)cc2OC)ncc1Cl,outcome,[1],inactive
same,outcome,[2],inactive
same,outcome,[3],inactive
same,outcome,[8],inactive
same,outcome,[5],inactive
CN(C)CC(=O)N1CCC(c2ccc(NC(=O)c3ncc(C#N)[nH]3)c(C3=CCCCC3)c2)CC1,AC50,[1],23.5 µM (active)
same,AC50,[2],20.9 µM (active)
same,AC50,[4],20.9 µM (active)
same,AC50,[8],18.7 µM (active)
same,outcome,[6],inactive
same,outcome,[5],inactive
Nc1ncc(C(=O)NC2CN(C(=O)C3CC3)C2)c2ccc(-c3cccc(F)c3)nc12,outcome,[1],inactive
same,outcome,[3],inactive
Cc1cc(-c2nc3cc(F)ccc3s2)ccc1NC(=O)[C@@H](N)CCCCN,AC50,[1],20.9 µM (active)
same,AC50,[3],20.9 µM (active)
CNC(=O)c1cc(Oc2ccc(NC(=O)Nc3ccc(Cl)c(C(F)(F)F)c3)c(F)c2)ccn1,AC50,[1],16.6 µM (active)
same,AC50,[2],13.2 µM (active)
same,AC50,[4],20.9 µM (active)
same,AC50,[8],9.35 µM (active)
same,IC50,[5],20.9 µM (active)
same,fold change,[9]; [12],0.87 (inactive)
same,fold change,[9]; [13],0.959
same,cell count,[9]; [14],2520
same,cell count,[9]; [15],2900
same,z-score,[10]; [16],-0.38 (inactive)
same,z-score,[10]; [17],1.02
same,viability,"[11]; at 0.000305 µM, OCI-C5x cells, with rucaparib 10 µM, 100% = cells with rucaparib alone",108% (inactive)
same,viability,"[11]; at 0.000305 µM, OCI-C5x cells, without rucaparib",90.4% (active)
same,viability,"[11]; at 0.000305 µM, OCI-P5x cells, with rucaparib 20 µM, 100% = cells with rucaparib alone",101% (inactive)
same,viability,"[11]; at 0.000305 µM, OCI-P5x cells, without rucaparib",104% (inactive)
same,viability,"[11]; at 0.00122 µM, OCI-C5x cells, with rucaparib 10 µM, 100% = cells with rucaparib alone",108% (inactive)
same,viability,"[11]; at 0.00122 µM, OCI-C5x cells, without rucaparib",90.8% (active)
same,viability,"[11]; at 0.00122 µM, OCI-P5x cells, with rucaparib 20 µM, 100% = cells with rucaparib alone",109% (inactive)
same,viability,"[11]; at 0.00122 µM, OCI-P5x cells, without rucaparib",106% (inactive)
same,viability,"[11]; at 0.00488 µM, OCI-C5x cells, with rucaparib 10 µM, 100% = cells with rucaparib alone",109% (inactive)
same,viability,"[11]; at 0.00488 µM, OCI-C5x cells, without rucaparib",98.5% (active)
same,viability,"[11]; at 0.00488 µM, OCI-P5x cells, with rucaparib 20 µM, 100% = cells with rucaparib alone",114% (inactive)
same,viability,"[11]; at 0.00488 µM, OCI-P5x cells, without rucaparib",109% (inactive)
same,viability,"[11]; at 0.0195 µM, OCI-C5x cells, with rucaparib 10 µM, 100% = cells with rucaparib alone",114% (inactive)
same,viability,"[11]; at 0.0195 µM, OCI-C5x cells, without rucaparib",91.4% (active)
same,viability,"[11]; at 0.0195 µM, OCI-P5x cells, with rucaparib 20 µM, 100% = cells with rucaparib alone",115% (inactive)
same,viability,"[11]; at 0.0195 µM, OCI-P5x cells, without rucaparib",116% (inactive)
same,viability,"[11]; at 0.0781 µM, OCI-C5x cells, with rucaparib 10 µM, 100% = cells with rucaparib alone",106% (inactive)
same,viability,"[11]; at 0.0781 µM, OCI-C5x cells, without rucaparib",88.4% (active)
same,viability,"[11]; at 0.0781 µM, OCI-P5x cells, with rucaparib 20 µM, 100% = cells with rucaparib alone",115% (inactive)
same,viability,"[11]; at 0.0781 µM, OCI-P5x cells, without rucaparib",110% (inactive)
same,viability,"[11]; at 0.313 µM, OCI-C5x cells, with rucaparib 10 µM, 100% = cells with rucaparib alone",104% (inactive)
same,viability,"[11]; at 0.313 µM, OCI-C5x cells, without rucaparib",102% (inactive)
same,viability,"[11]; at 0.313 µM, OCI-P5x cells, with rucaparib 20 µM, 100% = cells with rucaparib alone",115% (inactive)
same,viability,"[11]; at 0.313 µM, OCI-P5x cells, without rucaparib",117% (inactive)
same,viability,"[11]; at 1.25 µM, OCI-C5x cells, with rucaparib 10 µM, 100% = cells with rucaparib alone",107% (inactive)
same,viability,"[11]; at 1.25 µM, OCI-C5x cells, without rucaparib",104% (inactive)
same,viability,"[11]; at 1.25 µM, OCI-P5x cells, with rucaparib 20 µM, 100% = cells with rucaparib alone",103% (inactive)
same,viability,"[11]; at 1.25 µM, OCI-P5x cells, without rucaparib",117% (inactive)
same,viability,"[11]; at 5 µM, OCI-C5x cells, with rucaparib 10 µM, 100% = cells with rucaparib alone",125% (inactive)
same,viability,"[11]; at 5 µM, OCI-C5x cells, without rucaparib",105% (inactive)
same,viability,"[11]; at 5 µM, OCI-P5x cells, with rucaparib 20 µM, 100% = cells with rucaparib alone",80.9% (active)
same,viability,"[11]; at 5 µM, OCI-P5x cells, without rucaparib",121% (inactive)
